# Records with an inconclusive call do not appear. Calls of active or inactive are those of the source. The call rests on the fitted dose curve; in most records, active means well fitted activation curve with a large enough effect; inconclusive means small, poorly fitted or top-dose-only effect; inactive means no such curve, though single readings can be large or run the other way.
# Assay: qHTS Assay for Agonists of the Relaxin Receptor RXFP1: V1B Hit Validation;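 further: counter-screen in HEK293 cells expressing V1B rather than RXFP1 for selectivity; nearly all actives have a fitted effect of over 65% in size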;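 on activation: cAMP accumulation with PDE4 inhibitor Ro 20-1724 present during compound exposure; 0% = buffer alone basal and 100% = 29 nM porcine relaxin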
# Settings: HEK293 V1B cells, cAMP TR-FRET, 30 min; series mostly up to 115 µM; activation: at the top concentration
# How it was run: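 HEK293 cells (2000/well) were exposed to compounds for 30 min at 37C with PDE4 inhibitor Ro 20174. cAMP was read by TR-FRET after lysis, normalized to buffer and 29 nM porcine relaxin, and EC50 was fitted by Hill equation.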
# Potency means the concentration at half of the fitted maximal effect.
Structure (SMILES),activation,Potency
Cc1cc2nc3ccc(=[N+](C)C)cc-3sc2cc1N,-4.25% (inactive),
COc1cccc(CNC(=O)c2ccc(CS(=O)Cc3ccc(C)cc3)o2)c1 (stereo unspecified),1.42% [at 44.9 µM] (inactive),
Cc1ccccc1NC(=O)c1ccccc1NC(=O)c1ccco1,9.6% [at 127 µM] (inactive),
CCS(=O)(=O)c1nc(S(=O)(=O)c2ccc(Cl)cc2)c(N2CCN(CCO)CC2)s1,,34.6 µM (active)
O=[N+]([O-])c1cc2c(c(CSc3nnc4ccccn34)c1)OCOC2,,12.3 µM (active)
Cn1c(N)c(C(=O)CSc2nnc(NC3CCCCC3)s2)c(=O)n(C)c1=O,-26.8% (inactive),
CCOC(=O)CCCCC(=O)c1[nH]c(=O)[nH]c1CSc1nnc2c3cc(Br)ccc3n(C)c2n1,,10.9 µM (active)
Cc1cc(C)c(C(=O)CSc2n[nH]c(=O)n2C2CC2)cc1C,-2.45% (inactive),
N#Cc1c(N)nc(SCC(=O)C23CC4CC(CC(C4)C2)C3)c(C#N)c1-c1ccc(Cl)cc1,,12.3 µM (active)
O=C(O)CCNc1ccc(NCCC(=O)O)c2c1C(=O)c1ccccc1C2=O,1.09% (inactive),
CN(CC(=O)Nc1ccccc1Cl)C(=O)COC(=O)Cc1c(F)cccc1Cl,3.14% [at 44.9 µM] (inactive),
O=C(OCc1nc2ccsc2c(=O)[nH]1)c1cccc(S(=O)(=O)N2CCOCC2)c1,,34.6 µM (active)
CC(C)C(=O)Nc1ccc(Nc2ccccc2)cc1,-2.7% (inactive),
CC1(C)O[C@@H]2[C@H](O1)[C@@H](COS(=O)(=O)O)O[C@H]2n1cnc2c(N)ncnc21,,3.88 µM (active)
CC(C)(C)C(=O)Nc1ccccc1C(=O)NCc1ccco1,1.03% [at 127 µM] (inactive),
CCOC(=O)c1cc2c(=O)n3ccccc3nc2n(Cc2ccco2)c1=NC(=O)c1ccccc1OCC,,38.9 µM (active)
CCc1nnc(NC(=O)CSc2nc(C)nc3c2c(=O)n(C)c(=O)n3C)s1,,9.74 µM (active)
Cc1cc(C)c(NC(=O)CS(=O)CC(=O)Nc2ccc(F)cc2F)c(C)c1 (stereo unspecified),3.65% (inactive),
O=C(Nc1ccccc1C(=O)N1CCCCC1)c1ccco1,7.89% [at 127 µM] (inactive),
COc1ccc(CC(=O)N/N=C/c2cccnc2)cc1OC,-5.08% (inactive),
COc1ccc(CN2C(=O)c3cccnc3C2=O)cc1S(=O)(=O)NC1CCCCC1,,34.6 µM (active)

# — PubChem BioAssay AID492948 (National Center for Advancing Translational Sciences (NCATS), 2010)
